# Results as given in ChEMBL document CHEMBL2218924, “A broad activity screen in support of a chemogenomic map for kinase signalling research and drug discovery” (Biochem J, 2013).
# Columns and labels:
# [1] = target: T1, Testis-specific serine/threonine-protein kinase 1 (Homo sapiens) (UniProt Q9BXA7); conditions: at 1 µM
# T1 sequence (whole entry): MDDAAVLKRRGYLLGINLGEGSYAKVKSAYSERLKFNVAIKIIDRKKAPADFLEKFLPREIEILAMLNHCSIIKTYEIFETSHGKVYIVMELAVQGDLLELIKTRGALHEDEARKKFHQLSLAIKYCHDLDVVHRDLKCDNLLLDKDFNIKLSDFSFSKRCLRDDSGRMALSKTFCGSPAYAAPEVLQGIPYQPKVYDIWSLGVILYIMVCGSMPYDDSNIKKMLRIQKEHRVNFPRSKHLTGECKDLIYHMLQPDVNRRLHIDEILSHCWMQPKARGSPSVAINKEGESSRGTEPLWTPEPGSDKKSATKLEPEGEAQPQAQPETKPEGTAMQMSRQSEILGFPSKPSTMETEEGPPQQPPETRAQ
# [2] = target: T1, Testis-specific serine/threonine-protein kinase 1 (Homo sapiens); conditions: at 10 µM
# [3] = target: T2, Testis-specific serine/threonine-protein kinase 2 (Homo sapiens) (UniProt Q96PF2); conditions: at 10 µM
# T2 sequence (whole entry): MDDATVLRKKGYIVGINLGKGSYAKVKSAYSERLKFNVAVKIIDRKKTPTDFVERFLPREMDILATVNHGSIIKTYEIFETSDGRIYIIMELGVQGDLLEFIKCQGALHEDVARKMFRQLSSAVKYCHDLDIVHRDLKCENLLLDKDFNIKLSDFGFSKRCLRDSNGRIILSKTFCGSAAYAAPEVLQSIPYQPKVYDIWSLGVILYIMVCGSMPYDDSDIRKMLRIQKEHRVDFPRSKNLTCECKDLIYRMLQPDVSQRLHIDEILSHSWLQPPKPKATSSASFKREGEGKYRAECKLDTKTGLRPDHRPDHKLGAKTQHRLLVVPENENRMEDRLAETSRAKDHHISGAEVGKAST
# [4] = target: T3, Tyrosine-protein kinase Tec (Homo sapiens) (UniProt P42680); conditions: at 1 µM
# T3 sequence (whole entry): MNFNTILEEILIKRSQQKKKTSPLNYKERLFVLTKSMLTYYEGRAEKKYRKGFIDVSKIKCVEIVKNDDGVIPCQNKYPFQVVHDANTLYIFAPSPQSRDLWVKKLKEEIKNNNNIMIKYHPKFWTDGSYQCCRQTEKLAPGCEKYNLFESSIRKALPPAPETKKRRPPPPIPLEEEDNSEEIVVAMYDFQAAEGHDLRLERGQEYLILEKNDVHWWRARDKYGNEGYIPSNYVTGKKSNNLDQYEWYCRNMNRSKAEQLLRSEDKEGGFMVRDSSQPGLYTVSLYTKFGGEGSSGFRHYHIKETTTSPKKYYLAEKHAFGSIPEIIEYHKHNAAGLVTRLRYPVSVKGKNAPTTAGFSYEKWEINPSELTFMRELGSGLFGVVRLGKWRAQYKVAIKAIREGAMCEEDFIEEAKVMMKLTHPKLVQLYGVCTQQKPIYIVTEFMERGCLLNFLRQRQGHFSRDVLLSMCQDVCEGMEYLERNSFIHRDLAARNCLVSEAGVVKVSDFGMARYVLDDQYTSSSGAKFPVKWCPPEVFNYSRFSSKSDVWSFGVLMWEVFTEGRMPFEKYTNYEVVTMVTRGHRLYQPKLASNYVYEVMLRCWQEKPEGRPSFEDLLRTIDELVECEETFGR
# [5] = target: T3, Tyrosine-protein kinase Tec (Homo sapiens); conditions: at 10 µM
# [6] = target: Angiopoietin-1 receptor (Homo sapiens) (UniProt Q02763); conditions: at 1 µM
# [7] = target: Angiopoietin-1 receptor (Homo sapiens) (UniProt Q02763); conditions: at 10 µM
# [8] = target: High affinity nerve growth factor receptor (Homo sapiens) (UniProt P04629); conditions: at 1 µM
# [9] = target: High affinity nerve growth factor receptor (Homo sapiens) (UniProt P04629); conditions: at 10 µM
# [10] = target: BDNF/NT-3 growth factors receptor (Homo sapiens) (UniProt Q16620); conditions: at 1 µM
# BDNF/NT-3 growth factors receptor (Homo sapiens), sequence (Q16620 32-822 limits assumed): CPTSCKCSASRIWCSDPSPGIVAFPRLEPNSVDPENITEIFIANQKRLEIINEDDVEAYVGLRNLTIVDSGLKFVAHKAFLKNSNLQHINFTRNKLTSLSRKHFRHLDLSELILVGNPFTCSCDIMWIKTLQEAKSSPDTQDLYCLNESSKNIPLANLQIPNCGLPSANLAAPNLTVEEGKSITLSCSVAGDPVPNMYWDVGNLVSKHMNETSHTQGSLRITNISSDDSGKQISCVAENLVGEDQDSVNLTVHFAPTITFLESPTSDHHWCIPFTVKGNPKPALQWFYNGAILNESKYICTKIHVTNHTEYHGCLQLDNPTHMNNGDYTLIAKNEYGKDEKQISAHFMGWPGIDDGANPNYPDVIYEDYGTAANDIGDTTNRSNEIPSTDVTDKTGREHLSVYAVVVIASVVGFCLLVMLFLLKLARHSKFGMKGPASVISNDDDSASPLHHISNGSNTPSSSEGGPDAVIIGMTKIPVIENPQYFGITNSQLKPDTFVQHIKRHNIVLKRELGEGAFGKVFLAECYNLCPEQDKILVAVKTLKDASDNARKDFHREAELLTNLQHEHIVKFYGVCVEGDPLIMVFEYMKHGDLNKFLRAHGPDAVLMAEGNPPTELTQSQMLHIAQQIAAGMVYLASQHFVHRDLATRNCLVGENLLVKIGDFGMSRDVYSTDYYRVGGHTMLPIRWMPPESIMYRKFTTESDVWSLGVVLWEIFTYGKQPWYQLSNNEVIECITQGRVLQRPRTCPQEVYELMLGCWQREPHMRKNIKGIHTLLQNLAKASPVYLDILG
# High affinity nerve growth factor receptor (Homo sapiens), sequence (P04629 33-796 limits assumed): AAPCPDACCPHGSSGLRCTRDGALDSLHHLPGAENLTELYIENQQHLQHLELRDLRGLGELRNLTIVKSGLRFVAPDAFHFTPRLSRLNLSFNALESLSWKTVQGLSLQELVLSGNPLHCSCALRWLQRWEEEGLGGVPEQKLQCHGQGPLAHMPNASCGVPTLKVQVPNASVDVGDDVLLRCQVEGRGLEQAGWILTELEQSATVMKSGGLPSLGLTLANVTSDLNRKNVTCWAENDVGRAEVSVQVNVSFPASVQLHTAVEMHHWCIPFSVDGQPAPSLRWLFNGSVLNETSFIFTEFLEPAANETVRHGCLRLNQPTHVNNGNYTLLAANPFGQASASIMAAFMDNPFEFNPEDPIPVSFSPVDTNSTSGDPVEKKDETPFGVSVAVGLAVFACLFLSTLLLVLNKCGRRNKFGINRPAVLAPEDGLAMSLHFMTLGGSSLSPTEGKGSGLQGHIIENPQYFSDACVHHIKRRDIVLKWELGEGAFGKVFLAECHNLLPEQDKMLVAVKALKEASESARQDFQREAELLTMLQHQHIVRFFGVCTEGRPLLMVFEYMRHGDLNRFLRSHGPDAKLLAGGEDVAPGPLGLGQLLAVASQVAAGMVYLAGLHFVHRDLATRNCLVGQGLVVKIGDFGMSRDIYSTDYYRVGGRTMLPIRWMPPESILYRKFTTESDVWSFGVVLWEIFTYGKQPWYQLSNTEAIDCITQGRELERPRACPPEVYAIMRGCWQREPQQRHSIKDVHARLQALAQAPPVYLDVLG
# Angiopoietin-1 receptor (Homo sapiens), sequence (Q02763 whole entry): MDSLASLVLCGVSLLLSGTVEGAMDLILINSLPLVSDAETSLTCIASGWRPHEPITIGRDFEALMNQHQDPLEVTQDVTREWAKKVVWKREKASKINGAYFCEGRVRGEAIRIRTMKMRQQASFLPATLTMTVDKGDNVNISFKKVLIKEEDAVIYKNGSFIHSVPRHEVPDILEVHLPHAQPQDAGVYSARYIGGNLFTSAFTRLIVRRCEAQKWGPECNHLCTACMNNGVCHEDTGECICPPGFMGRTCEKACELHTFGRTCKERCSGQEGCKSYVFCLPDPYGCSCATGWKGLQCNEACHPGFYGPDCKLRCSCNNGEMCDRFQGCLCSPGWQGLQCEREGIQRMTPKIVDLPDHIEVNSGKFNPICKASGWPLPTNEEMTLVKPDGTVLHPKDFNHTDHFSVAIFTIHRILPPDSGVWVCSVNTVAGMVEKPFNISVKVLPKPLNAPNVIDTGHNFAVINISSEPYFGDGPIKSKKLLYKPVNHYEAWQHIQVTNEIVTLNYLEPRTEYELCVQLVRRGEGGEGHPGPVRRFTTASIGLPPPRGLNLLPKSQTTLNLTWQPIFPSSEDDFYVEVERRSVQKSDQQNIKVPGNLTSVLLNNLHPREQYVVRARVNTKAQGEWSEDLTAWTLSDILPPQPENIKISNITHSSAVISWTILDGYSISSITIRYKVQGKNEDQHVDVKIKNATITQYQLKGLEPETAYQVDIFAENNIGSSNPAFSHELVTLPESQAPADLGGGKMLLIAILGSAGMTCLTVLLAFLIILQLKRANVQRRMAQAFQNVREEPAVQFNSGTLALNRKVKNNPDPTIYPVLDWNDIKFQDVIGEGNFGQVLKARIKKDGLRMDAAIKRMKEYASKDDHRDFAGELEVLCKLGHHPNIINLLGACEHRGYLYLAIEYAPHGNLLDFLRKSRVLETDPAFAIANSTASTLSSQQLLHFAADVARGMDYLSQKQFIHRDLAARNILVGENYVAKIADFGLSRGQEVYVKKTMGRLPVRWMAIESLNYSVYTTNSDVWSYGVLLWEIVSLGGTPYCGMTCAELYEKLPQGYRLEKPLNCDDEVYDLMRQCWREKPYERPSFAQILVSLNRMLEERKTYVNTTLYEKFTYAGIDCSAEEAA
Structure (SMILES),residual activity [1],residual activity [2],residual activity [3],residual activity [4],residual activity [5],residual activity [6],residual activity [7],residual activity [8],residual activity [9],residual activity [10]
CO[C@@H]1[C@H](N(C)C(=O)c2ccccc2)C[C@H]2O[C@]1(C)n1c3ccccc3c3c4c(c5c6ccccc6n2c5c31)C(=O)NC4,15%,6%,30%,85%,40%,133%,73%,0%,-1%,23%
Oc1n[nH]c2nnc(-c3c(-c4ccccc4)nn4ccccc34)cc12,82%,93%,83%,85%,66%,97%,93%,83%,70%,98%
Oc1ccc(Nc2nc(-c3ccc(Cl)cc3)cs2)cc1,110%,87%,105%,100%,78%,113%,131%,108%,64%,74%
O=c1cc(-c2cccc3c2Sc2ccccc2S3)oc(N2CCOCC2)c1,92%,98%,90%,94%,75%,101%,61%,114%,95%,75%
Cc1nc(-c2ccccc2)c(-c2ccncc2)o1,100%,88%,98%,103%,42%,100%,122%,117%,95%,55%
COc1ccc(OC)c2c(=S)c3ccccc3[nH]c12,90%,94%,90%,92%,84%,94%,94%,78%,57%,88%
CNc1cc2c(Nc3cccc(Br)c3)ncnc2cn1,93%,90%,103%,96%,52%,90%,89%,69%,53%,64%
O=C1NC(=O)/C(=C\c2ccc3nccnc3c2)S1,92%,58%,86%,98%,79%,75%,83%,127%,96%,126%
